# Assay results reported in the supplement of paper PMC7411054.
# Tests used:
# Conditions in all cases: treatment time: 24 h
# A549-ACTB-RAB5A = experiment: phenotypically active (imaging signature differs from DMSO and reproducible) at any of 0.3-9 uM (binary (1 = active, 0 = inactive)); higher = active
# Method in brief: (§1)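 After 24 h at 0.3, 1, 3 or 9 µM, with four wells per treatment, fifteen gene-edited A549, HepG2 and WPMY1 reporter lines carrying BFP, GFP and RFP/FusionRed were imaged live. Each well's live-cell features were expressed relative to solvent control wells. Deviation required ≥3 of 4 wells past the 95th percentile of control Euclidean distances, and reproducibility a median replicate Pearson correlation over the 95th percentile of non-replicates. Phenotypic activity rested on both.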
# A549-CANX-COX4 = experiment: as above
# Method in brief: as §1
# A549-GM130-SQSTM1 [1] = experiment: as above
# Method in brief: as §1
# A549-TP53BP1-CLTA = experiment: as above
# Method in brief: as §1
# A549-TUBA1B-RELA = experiment: as above
# Method in brief: as §1
# HepG2-ACTB-RAB5A = experiment: as above
# Method in brief: as §1
# HepG2-CANX-COX4 [2] = experiment: as above
# Method in brief: as §1
# HepG2-GM130-SQSTM1 = experiment: as above
# Method in brief: as §1
# HepG2-TP53BP1-CLTA = experiment: as above
# Method in brief: as §1
# HepG2-TUBA1B-RELA = experiment: as above
# Method in brief: as §1
# WPMY1-ACTB-RAB5A = experiment: as above
# Method in brief: as §1
# WPMY1-CANX-COX4 [3] = experiment: as above
# Method in brief: as §1
# WPMY1-GM130-SQSTM1 [4] = experiment: as above
# Method in brief: as §1
# WPMY1-TP53BP1-CLTA = experiment: as above
# Method in brief: as §1
# WPMY1-TUBA1B-RELA = experiment: as above
# Method in brief: as §1
# A549-GM130-SQSTM1 [5] = experiment: lowest phenotypically active concentration; higher = less potent
# Method in brief: as §1
# WPMY1-CANX-COX4 [6] = experiment: as above
# Method in brief: as §1
# WPMY1-GM130-SQSTM1 [7] = experiment: as above
# Method in brief: as §1
# HepG2-CANX-COX4 [8] = experiment: as above
# Method in brief: as §1
SMILES,phenotypically active (A549-ACTB-RAB5A),phenotypically active (A549-CANX-COX4),phenotypically active (A549-GM130-SQSTM1 [1]),phenotypically active (A549-TP53BP1-CLTA),phenotypically active (A549-TUBA1B-RELA),phenotypically active (HepG2-ACTB-RAB5A),phenotypically active (HepG2-CANX-COX4 [2]),phenotypically active (HepG2-GM130-SQSTM1),phenotypically active (HepG2-TP53BP1-CLTA),phenotypically active (HepG2-TUBA1B-RELA),phenotypically active (WPMY1-ACTB-RAB5A),phenotypically active (WPMY1-CANX-COX4 [3]),phenotypically active (WPMY1-GM130-SQSTM1 [4]),phenotypically active (WPMY1-TP53BP1-CLTA),phenotypically active (WPMY1-TUBA1B-RELA),lowest phenotypically active concentration (A549-GM130-SQSTM1 [5]) [µM],lowest phenotypically active concentration (WPMY1-CANX-COX4 [6]) [µM],lowest phenotypically active concentration (WPMY1-GM130-SQSTM1 [7]) [µM],lowest phenotypically active concentration (HepG2-CANX-COX4 [8]) [µM]
COCCCOc1ccnc(CS(=O)c2nc3ccccc3[nH]2)c1C (configuration not stated) [rabeprazole],0 (inactive),0 (inactive),0 (inactive),0 (inactive),0 (inactive),1 (active),0 (inactive),0 (inactive),0 (inactive),1 (active),0 (inactive),0 (inactive),0 (inactive),0 (inactive),0 (inactive),,,,
O=c1c(O)c(-c2ccc(O)cc2)oc2cc(O)cc(O)c12 [Kaempferol],0 (inactive),0 (inactive),1 (active),0 (inactive),0 (inactive),0 (inactive),0 (inactive),0 (inactive),0 (inactive),0 (inactive),0 (inactive),1 (active),1 (active),1 (active),0 (inactive),9,9,9,
c1ccc(-c2n[nH]cc2-c2ccnc3ccccc23)nc1,0 (inactive),0 (inactive),0 (inactive),0 (inactive),1 (active),0 (inactive),1 (active),1 (active),1 (active),0 (inactive),1 (active),1 (active),0 (inactive),0 (inactive),0 (inactive),,9,,9
NC(=O)c1ccc(I)c([N+](=O)[O-])c1,0 (inactive),0 (inactive),0 (inactive),0 (inactive),0 (inactive),0 (inactive),0 (inactive),1 (active),0 (inactive),0 (inactive),0 (inactive),0 (inactive),0 (inactive),0 (inactive),0 (inactive),,,,
Nc1nnc2[nH]c3ccccc3nc1-2,0 (inactive),0 (inactive),0 (inactive),0 (inactive),0 (inactive),0 (inactive),1 (active),0 (inactive),0 (inactive),0 (inactive),0 (inactive),0 (inactive),0 (inactive),0 (inactive),0 (inactive),,,,9
CC(C)NCC(O)COc1ccc(CC(N)=O)cc1 (configuration not stated) [atenolol-()],0 (inactive),0 (inactive),1 (active),0 (inactive),0 (inactive),0 (inactive),0 (inactive),0 (inactive),0 (inactive),0 (inactive),0 (inactive),0 (inactive),1 (active),1 (active),0 (inactive),9,,9,
COc1ccc(S(=O)(=O)ON=C2C=C(C)C(=O)C(C)=C2)cc1,0 (inactive),0 (inactive),1 (active),0 (inactive),1 (active),0 (inactive),0 (inactive),0 (inactive),0 (inactive),0 (inactive),0 (inactive),0 (inactive),0 (inactive),0 (inactive),1 (active),9,,,
C[C@H](NC(=O)c1sccc1OCc1ccc(Cl)cc1)c1ccccc1,0 (inactive),0 (inactive),0 (inactive),1 (active),0 (inactive),0 (inactive),0 (inactive),0 (inactive),0 (inactive),0 (inactive),1 (active),0 (inactive),1 (active),1 (active),0 (inactive),,,3,
CC(C)[C@@H](C)/C=C/[C@@H](C)[C@H]1CC[C@H]2C3=CC=C4C[C@@H](O)CC[C@]4(C)[C@H]3CC[C@]12C [Ergosterine],0 (inactive),0 (inactive),1 (active),0 (inactive),1 (active),0 (inactive),0 (inactive),1 (active),0 (inactive),0 (inactive),0 (inactive),0 (inactive),0 (inactive),0 (inactive),0 (inactive),9,,,
COc1cc(-c2cn(C)c(=O)c3cnccc23)c(OC)cc1CN(C)C,0 (inactive),0 (inactive),0 (inactive),1 (active),0 (inactive),1 (active),0 (inactive),1 (active),0 (inactive),1 (active),0 (inactive),0 (inactive),0 (inactive),0 (inactive),1 (active),,,,
CC(C)N(CCCNC(=O)Nc1ccc(C(C)(C)C)cc1)C[C@H]1O[C@@H](n2ccc3c(N)ncnc32)[C@H](O)[C@@H]1O,0 (inactive),0 (inactive),0 (inactive),0 (inactive),0 (inactive),1 (active),0 (inactive),1 (active),1 (active),1 (active),0 (inactive),0 (inactive),0 (inactive),0 (inactive),1 (active),,,,
NS(=O)(=O)c1cc2c(cc1C(F)(F)F)NC(Cc1ccccc1)NS2(=O)=O (configuration not stated) [bendroflumethiazide],0 (inactive),0 (inactive),0 (inactive),0 (inactive),0 (inactive),0 (inactive),1 (active),0 (inactive),0 (inactive),0 (inactive),0 (inactive),0 (inactive),0 (inactive),0 (inactive),0 (inactive),,,,3
